Source: PubChem BioAssay AID743415 (Broad Institute, 2014)
Results with a measured potency or affinity are listed apart. Active and inactive are the calls of the source.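 The calls were made as follows: active = compounds lowering Shn3 expression whose fitted half-maximal concentration is at most twice the top valid dose; inconclusive = flat partial decrease or an invalid curve fit; inactive = the rest.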

Assay: reduction of endogenous Shn3 mRNA, dose response, qPCR, Clone20 cells, cherry-pick (AID 743415)
Settings: overnight; series mostly up to 35 µM; relative Shn3 expression (fraction): at the top concentration

Relative Shn3 expression (fraction), inactive:
CC(C)(C)C(=O)Nc1ccc(NC(=O)c2ccco2)nc1 0.709, COc1ccc(NS(=O)(=O)c2ccc(OC)c(N(C)S(=O)(=O)c3ccc(Cl)cc3)c2)cc1 1.23, CCc1ccccc1NC(=O)COC(=O)c1c(C)nsc1NC 1.31, CC(=O)Nc1ccc(OCC(=O)Nc2ccc(Cl)c(S(=O)(=O)N3CCOCC3)c2)cc1 0.846, CC(C)Cn1c(N)c(C(=O)COC(=O)C2Cc3ccccc3CN2S(C)(=O)=O)c(=O)n(C)c1=O (stereo unspecified) 1.08, Cc1ccnc(SCC(=O)Nc2sc3c(c2C#N)CCCC3)n1 1.33, c1ccc(-c2noc(-c3ccc4ccccc4c3)n2)nc1 0.683, O=C(Cn1cnc2ccccc21)Nc1cccc(S(=O)(=O)N2CCCC2)c1 0.958, Cc1nc2scc(C)n2c(=O)c1S(=O)(=O)Nc1ccc(N2CCOCC2)c(Cl)c1 1.48, CCCOC(=O)c1ccc(OCC(O)Cn2c(C)nc3ccccc32)cc1 (stereo unspecified) 1.21, COc1ccccc1NC(=O)Cn1cc(C(=O)C2CC2)c2ccccc21 1.44, COc1ccc(OC)c(NC(=O)CN(Cc2ccc(F)cc2)C2CCCCC2)c1 1.71, Cc1ccccc1C(=O)N1CCN(c2ccc(NC(=O)CSc3ccc(Cl)cc3)cc2)CC1 2.02, Cc1ccc(NC(=O)c2cc(S(=O)(=O)NCCC3=CCCCC3)ccc2F)cc1F 1.86, CC(C)c1nc(SCC(=O)Nc2cccc(C(F)(F)F)c2)c2c(=O)n(C)c(=O)n(C)c2n1 1.45, Oc1ccc(-c2n[nH]c(C(F)(F)F)c2-c2ccccc2)c(O)c1 1.47, O=C(CSc1nnc(-c2cccnc2)s1)Nc1ccnc2ccccc12 0.959, CCOC(=O)N1CCN(c2ccc(S(=O)(=O)N(Cc3ccccc3)Cc3ccccc3)cn2)CC1 1.78, CCOc1cc(CNCCc2ccc(S(N)(=O)=O)cc2)ccc1OCc1ccccc1 2.11, CCOc1ccc(N(C)S(=O)(=O)c2cc(-c3cc(C)no3)ccc2C(C)C)cc1 2.28, CCn1c(CNC(=O)c2cc(OC)c(OC)c(OC)c2)cc2cc(C)ccc21 1.06, O=C(c1cc(COc2ccc3ncccc3c2)on1)N1CCCCCC1 0.889, Cc1ccc(NC(=O)c2ccc(Cl)c(N3C(=O)C=CC3=O)c2)cc1 7.39, Cc1ccc(CNC(=O)c2cc3c(C)nc4ccccc4c3o2)cc1 1.06, c1ccc(CNc2ncnc3scc(-c4cccs4)c23)nc1 0.593, COc1cc(NC(=O)c2cccc3c(-c4cccnc4)coc23)cc(OC)c1OC 0.765, CC1CCCC(NC(=O)c2cccc(S(=O)(=O)N3CCN(c4ccccc4)CC3)c2)C1C (stereo unspecified) 1.12, CNc1ccccc1C(C)(C)c1cc(-c2cccc(OC)c2)no1 1.16, CC(Sc1nc2ccccc2c(=O)n1C)C(=O)N(C)C1CCCCC1 (stereo unspecified) 1.25, CCCn1c(C)cc(C(=O)CN2C(=O)c3ccccc3S2(=O)=O)c1C 1.12, Cc1nc2ccccc2cc1OCc1ccc(F)cc1 1.29, CC(=O)N1c2ccc(S(=O)(=O)N3CCC(C(=O)N4CCN(c5cccc(C(F)(F)F)c5)CC4)CC3)cc2CC1C (stereo unspecified) 1.22, Cc1cccc(NS(=O)(=O)c2ccc(C3CCCCC3)cc2)c1 2.21, O=C(Nc1ccc(Cl)cc1)c1cc(S(=O)(=O)N2CCOCC2)cs1 1.29, Cc1ccc(-c2csc(N3CCC(NS(=O)(=O)c4ccc5c(c4)OCCO5)CC3)n2)cc1 1.51, CC(C)CCOc1cccc(OCC(=O)Nc2ccncc2)c1 1.53
